# MITF inh: inhibitors of MITF; TRPM1 promoter luciferase, luminescence, 24 h; inhibition, % (test concentration not listed); hit rate 0.28% among 37,000; AID 2240; in the data active means inhibition above about 85%;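 further: human melanocyte line stably carrying TRPM1 promoter luciferase reporter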
# NOMO-1 viab: STK33 inhibitor candidate reducing NOMO-1 cell viability. hit rate 7.5% among 37,000. NOMO-1 AML viability, CellTiter-Glo luminescence, 72 h. inhibition, % (test concentration not listed); in the data active means inhibition above about 80%
# Hedgehog inh: blocks Sonic Hedgehog signaling; hit rate 2.1% among 22,000; Shh-LIGHT2 Gli-luciferase reporter, 30 h; inhibition, % (no concentration beside the values); AID 2313;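 active means mean inhibition across valid replicates above about 65%, limit read from the data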;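 further: pathway switched on by Shh-conditioned medium diluted 1 in 25 in low serum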
# The depositor's hits bear a star; ? = inconclusive; . = no result given. The list is not random: actives were taken first. Their share in the collection is about 7.8%.
SMILES,MITF inh,NOMO-1 viab,Hedgehog inh
C=CCNC(=O)COc1nc(-c2cccs2)cc(C(F)(F)F)n1,-25,-12,-8
CCc1ccc[n+](OC(=O)N(CC)CC)c1,5,102*,.
C[C@@H]1CN([C@H](C)CO)C(=O)c2cccc(NC(=O)c3ccc(-c4nccs4)cc3)c2O[C@H]1CN(C)Cc1ccc(C(=O)Nc2ccccc2N)cc1,23,128*,.
Cc1ccc(S(=O)(=O)N(C)C[C@H]2Oc3c(NC(=O)Nc4ccc(C(F)(F)F)cc4)cccc3C(=O)N([C@@H](C)CO)C[C@@H]2C)cc1,3,63,-29
COc1ccccc1NC(=O)c1c(NC(=O)c2cccnc2)sc2c1CCC(C)C2 (configuration not stated),-2,15,.
O=c1oc2ccccc2c(Nc2ccccc2)c1CN1CCCCC1,-3,24,-7
C[C@H]1CN([C@@H](C)CO)C(=O)c2cccc(NC(=O)c3nc4ccccc4s3)c2O[C@H]1CN(C)Cc1ccc(C(=O)Nc2ccccc2N)cc1,24,127*,.
C[C@H]1CN([C@@H](C)CO)C(=O)Cc2cc(NC(=O)C3CCCCC3)ccc2O[C@H]1CN(C)S(=O)(=O)c1cccs1,-1,-4,12
Cn1c(O)c(C=Nc2cccc(CO)c2)c2ccccc21,-58,26,10
Cc1cc(C)n(Cc2ccccc2)c(=O)c1C#N,-2,-12,.
C[C@H](CO)N1C[C@H](C)[C@@H](CN(C)S(=O)(=O)c2cccs2)Oc2ccc(NC(=O)CCC(F)(F)F)cc2C1=O,-5,-5,-40
CC(C)NC(=O)Nc1ccc2c(c1)C(=O)N([C@@H](C)CO)C[C@H](C)[C@@H](CN(C)S(=O)(=O)c1ccc(F)cc1)O2,3,-2,.
C[C@@H]1CN([C@@H](C)CO)C(=O)c2cc(NC(=O)Nc3cccc4ccccc34)ccc2O[C@H]1CN(C)Cc1ccccc1,1,3,23
C[C@@H]1CN([C@H](C)CO)C(=O)Cc2cc(NC(=O)CCN3CCOCC3)ccc2O[C@H]1CN(C)Cc1ccc(-c2ccccc2)cc1,-26,9,15
COc1ccc(C)cc1NC(=O)CSc1nnc(-c2ccc(C(C)(C)C)cc2)n1C,31,28,.
O=C(CSc1nc2ccc(NC(=O)c3ccccc3)cc2s1)Nc1cccc([N+](=O)[O-])c1,-30,53,.
COc1cc2oc(=O)ccc2cc1CC(O)C(C)(C)O (configuration not stated),7,-9,-33
C[C@H](CO)N1C[C@H](C)[C@H](CN(C)CC2CCCCC2)Oc2ccc(NC(=O)Nc3cccc4ccccc34)cc2CC1=O,12,99*,0
Cc1ccc(S(=O)(=O)Nc2ccc3c(c2)CC(=O)N([C@@H](C)CO)C[C@@H](C)[C@@H](CN(C)CC2CC2)O3)cc1,5,8,-14
CCc1ccc(N=Cc2c(O)n(-c3ccccc3)c(=O)c3ccccc23)cc1,-16,120*,-6
C[C@@H]1CN([C@H](C)CO)C(=O)c2cc(N(C)C)ccc2O[C@H]1CN(C)Cc1ccc2c(c1)OCO2,2,14,-32
C[C@@H]1CN([C@H](C)CO)C(=O)c2cccc(NC(=O)c3ccncc3)c2O[C@H]1CN(C)Cc1ccc(Oc2ccccc2)cc1,28,91*,?
C=C1C(=O)O[C@H]2C(=C)[C@@H](CCC(=O)O)[C@@H](C)CC[C@@H]12,21,63,18
C[C@H](CO)N1C[C@H](C)[C@H](CN(C)Cc2ccccc2)Oc2c(NC(=O)c3nc4ccccc4s3)cccc2C1=O,-1,45,15
C[C@@H]1CN([C@@H](C)CO)C(=O)c2cccc(NC(=O)c3nc4ccccc4s3)c2O[C@@H]1CN(C)CC1CCCCC1,-16,117*,-33
C[C@@H]1CN([C@@H](C)CO)C(=O)c2cccc(NC(=O)Nc3ccccc3)c2O[C@@H]1CN(C)Cc1ccc(-c2ccccc2)cc1,-17,102*,-41
COc1ccc(CN(C)C[C@@H]2Oc3ccc(NC(=O)Nc4ccc(C(F)(F)F)cc4)cc3C(=O)N([C@@H](C)CO)C[C@@H]2C)cc1,-5,100*,28
COc1ccc(C2C(=O)c3cc(OC)c(OC)cc3C2c2ccccc2)cc1OC (configuration not stated),-7,30,10
C[C@H]1CN([C@@H](C)CO)C(=O)Cc2cc(NC(=O)CCC(F)(F)F)ccc2O[C@@H]1CN(C)Cc1ccc(-c2ccccc2)cc1,32,97*,7
